Test results published in PubChem BioAssay (NCI).
This is part of a sample that, as a whole, favours compounds with a hit. Of some 83,000 tested, about 20% had one in any assay.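 Plates (96-well) were seeded with cells, treated with compound at one concentration, and incubated for 48 hours before percent growth was determined.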 Unmarked numbers belong to inactive results. Active and inactive are the calls of the source. Rule for the calls: active = growth percent below 10; inactive = the rest.

Tests used:
Assay in all cases: NCI-60 one-dose screen, 48 h (100 = growth as untreated, 0 = no growth, -100 = all killed)
Conditions in all cases: 10 µM unless noted
DU-145 prostate = test system: DU-145 prostate
K-562 leukemia = test system: K-562 leukemia
MALME-3M melanoma = test system: MALME-3M melanoma
MDA-MB-231 breast = test system: MDA-MB-231 breast
RXF 393 renal = test system: RXF 393 renal
SF-268 CNS = test system: SF-268 CNS
SF-295 CNS = test system: SF-295 CNS
SF-539 CNS = test system: SF-539 CNS
UACC-257 melanoma = test system: UACC-257 melanoma
M14 melanoma = test system: M14 melanoma
HCT-15 colon = test system: HCT-15 colon
SNB-75 CNS = test system: SNB-75 CNS
SNB-19 CNS = test system: SNB-19 CNS
U251 CNS = test system: U251 CNS
PC-3 prostate = test system: PC-3 prostate
SK-MEL-5 melanoma = test system: SK-MEL-5 melanoma
UACC-62 melanoma = test system: UACC-62 melanoma
LOX IMVI melanoma = test system: LOX IMVI melanoma
SK-MEL-28 melanoma = test system: SK-MEL-28 melanoma
HT29 colon = test system: HT29 colon

SMILES | growth (DU-145 prostate) | growth (K-562 leukemia) | growth (MALME-3M melanoma) | growth (MDA-MB-231 breast) | growth (RXF 393 renal) | growth (SF-268 CNS) | growth (SF-295 CNS) | growth (SF-539 CNS) | growth (UACC-257 melanoma) | growth (M14 melanoma) | growth (HCT-15 colon) | growth (SNB-75 CNS) | growth (SNB-19 CNS) | growth (U251 CNS) | growth (PC-3 prostate) | growth (SK-MEL-5 melanoma) | growth (UACC-62 melanoma) | growth (LOX IMVI melanoma) | growth (SK-MEL-28 melanoma) | growth (HT29 colon)
Cn1cc(-c2csc(-c3ccccc3)n2)c2cccnc21 | -61.4% [100 µM] (active) | 1.43% [100 µM] (active) | -44.2% [100 µM] (active) | -42.7% [100 µM] (active) | -37.4% [100 µM] (active) | -18.3% [100 µM] (active) | -47.2% [100 µM] (active) | -71% [100 µM] (active) | -27.7% [100 µM] (active) | -76.6% [100 µM] (active) | -40.3% [100 µM] (active) | -15.9% [100 µM] (active) | -50.2% [100 µM] (active) | -33.8% [100 µM] (active) | -16.9% [100 µM] (active) | -83.2% [100 µM] (active) | -62.7% [100 µM] (active) | -54.3% [100 µM] (active) | -57.4% [100 µM] (active) | –
C=CCSc1nc2ccccc2cc1/C=N/O | 110% | 92.3% | 129% | 97.6% | 68.8% | 90.8% | 94.7% | 104% | 87.6% | 91% | 95.8% | 58% | – | 86.6% | 83.1% | 96.3% | 71.2% | 85.9% | 88% | –
CC/C=C\C[C@H](O)C/C=C1/C(=O)C=C[C@@H]1C/C=C\CCCCO | 28.3% | 6.44% (active) | 34.7% | 8.29% (active) | 56.1% | 78.3% | 10.6% | 14.5% | 34% | 16.4% | – | 76.1% | 55.8% | -33% (active) | 0.486% (active) | 10.5% | -23.3% (active) | -68.9% (active) | – | -39% (active)
COc1cccc(Nc2nccc(Nc3ccc4[nH]ncc4c3)n2)c1 | -59.1% (active) | -9.77% (active) | -48.7% (active) | 15% | 18.4% | 26.3% | 16.2% | 13.9% | 11.2% | -74.2% (active) | -26.6% (active) | 30.3% | – | -93.7% (active) | -81.2% (active) | -83.6% (active) | -56.7% (active) | -66.9% (active) | -42.6% (active) | –
C=C1C(=O)O[C@H]2[C@H]1CC/C(COC(=O)C(=O)c1c[nH]c3ccccc13)=C\CC[C@@]1(C)O[C@@H]21 | -31.4% (active) | -4.12% (active) | -63.1% (active) | -56.8% (active) | -89.1% (active) | -46.3% (active) | 56.6% | -65.3% (active) | -69.3% (active) | -57.2% (active) | -42.9% (active) | -55% (active) | 30.3% | -82.3% (active) | -66.8% (active) | -89.6% (active) | -82.2% (active) | -81.1% (active) | -54% (active) | –
CC(C)(C)c1ccc(/C=C/C(=O)Nc2ccc(O)cc2)cc1 | 70.3% | 4.2% (active) | 67% | 53% | 90.9% | 59.7% | 79.5% | 40.6% | 64.9% | 28.4% | 43.4% | 96.6% | 83.3% | 72.8% | 59% | 51.4% | 55.1% | -3.96% (active) | 86.5% | –
O=C(Nc1ccc(Cl)cc1)Nc1ccc(Cl)c(C(F)(F)F)c1 | 20.2% | -10.2% (active) | -30.7% (active) | -4.47% (active) | 33.6% | 21.3% | -28.2% (active) | 4.38% (active) | 2.84% (active) | 11.8% | 8.11% (active) | 41.3% | 13% | 4.41% (active) | -8.98% (active) | -13.3% (active) | 23.9% | 3.49% (active) | 19.1% | –
COc1cc2c(cc1-c1c(C)noc1C)ncc1nc(C3CCCCC3)n(C3CCC(OC(F)F)CC3)c12 (stereo not drawn) | 63% | 20.1% | 41.7% | 35.9% | 36.5% | 57% | 33.9% | 47% | 40.3% | 39.6% | 25.3% | 23.3% | 55.8% | 25.1% | – | 9.79% (active) | 22.3% | 17.8% | 46.6% | –
